Measurements taken from the supplement of paper PMC9262897, “Low-cost anti-mycobacterial drug discovery using engineered E. coli” (Nature Communications, 2022).
Structures can show the parent of a compound that is named as a salt. ± gives the standard deviation of the averaged measurements.

Experiments:
Assay in all cases: growth (OD600 after 10 h); higher = more growth (less inhibition)
[1] = system: E. coli TESEC Alr+ wild-type control; conditions: compound 0.1 mM; raw OD600 reference: median of DMSO wells 0.241, cell-free background 0.041
Protocol: (§1)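 TESEC Mtb Alr E. coli, or the Alr+ wild-type control, in 384-well plates with Prestwick library compounds at 0.1 mM and 1% DMSO, across arabinose induction levels of 1E3 to 1E7 nM. Growth is read as OD600 after 10 h at 37 °C in triplicate biological replicates.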

[2] = system: E. coli TESEC Mtb Alr; conditions: compound 0.1 mM
Protocol: as §1

[3] = system: E. coli TESEC Mtb Asd; conditions: compound 0.1 mM
Protocol: (§2)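 TESEC E. coli strains in which the native enzyme is deleted and replaced by arabinose-inducible Mtb Asd, DapB, CysH or TrpD, each grown in its selective medium. Strains were screened against the Prestwick library at 0.1 mM and 1% DMSO in 384-well format at low and high arabinose induction. Growth is read as OD600 after 10 h in triplicate.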

[4] = system: E. coli TESEC Mtb DapB; conditions: compound 0.1 mM
Protocol: as §2

[5] = system: E. coli TESEC Alr+ wild-type control; conditions: compound 0.1 mM; raw OD600 reference: median of DMSO wells 0.49, cell-free background 0.052
Protocol: (§3)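 TESEC Mtb Alr E. coli (ΔaraC ΔtolC ΔentC Δalr ΔdadX, arabinose-inducible Mtb Alr) or the Alr+ wild-type control strain, grown in defined M9-fructose medium without D-alanine in 96-well plates with Prestwick library compounds at 0.1 mM and 1% DMSO. Low Alr induction is 0.1 µM arabinose and high induction is 10 mM arabinose.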

[6] = system: E. coli TESEC Mtb Alr; conditions: compound 0.1 mM; remark: listed apart in the source
Protocol: as §3

[7] = arabinose 1000 nM, raw OD600 reference: median of DMSO wells 0.294, cell-free background 0.041
[8] = arabinose 10000 nM, raw OD600 reference: median of DMSO wells 0.264, cell-free background 0.041
[9] = arabinose 100000 nM, raw OD600 reference: median of DMSO wells 0.201, cell-free background 0.041
[10] = arabinose 1000000 nM, raw OD600 reference: median of DMSO wells 0.193, cell-free background 0.041
[11] = arabinose 10000000 nM, raw OD600 reference: median of DMSO wells 0.146, cell-free background 0.041
[12] = arabinose induction (level): High, raw OD600 reference: median of DMSO wells 0.331, cell-free background 0.041
[13] = arabinose induction (level): Low, raw OD600 reference: median of DMSO wells 0.417, cell-free background 0.041
[14] = arabinose induction (level): High, raw OD600 reference: median of DMSO wells […], cell-free background 0.041
[15] = arabinose induction (level): Low, raw OD600 reference: median of DMSO wells 0.227, cell-free background 0.041
[16] = arabinose 100 nM, raw OD600 reference: median of DMSO wells 0.413, cell-free background 0.052
[17] = arabinose 10000000 nM, raw OD600 reference: median of DMSO wells […], cell-free background 0.052

Row | SMILES | growth [1] | growth [2, 7] | growth [2, 8] | growth [2, 9] | growth [2, 10] | growth [2, 11] | growth [3, 12] | growth [3, 13] | growth [4, 14] | growth [4, 15] | growth [5] | growth [6, 16] | growth [6, 17]
1 | C1CCC(C(CC2CCCCN2)C2CCCCC2)CC1 (configuration not stated) [Perhexiline maleate] | 0.0393 ± 0.0002 | 0.0389 ± 0.00046 | 0.03913 ± 0.00021 | 0.0407 ± 0.00064 | 0.03897 ± 0.00023 | 0.0389 ± 0.0004 | 0.04767 ± 0.00047 | 0.048 ± 0.0016 | 0.0462 ± 0.0004 | 0.0474 ± 0.002 | 0.0486 ± 0.00055 | 0.168 ± 0.18 | 0.0522 ± 0.0012
2 | Clc1ccc2c(c1)CCc1cccnc1C2=C1CCNCC1 [Desloratadine] | 0.2 ± 0.015 | 0.211 ± 0.0061 | 0.256 ± 0.0088 | 0.163 ± 0.0094 | 0.153 ± 0.0064 | 0.145 ± 0.0037 | 0.149 ± 0.023 | 0.251 ± 0.026 | 0.216 ± 0.033 | 0.215 ± 0.031 | 0.545 ± 0.014 | 0.398 ± 0.0076 | 0.288 ± 0.016
3 | CC(COc1ccccc1)NC(C)C(O)c1ccc(O)cc1 (configuration not stated) [Isoxsuprine hydrochloride] | 0.224 ± 0.0098 | 0.29 ± 0.014 | 0.256 ± 0.003 | 0.183 ± 0.011 | 0.156 ± 0.0029 | 0.157 ± 0.0078 | 0.25 ± 0.081 | 0.402 ± 0.079 | 0.202 ± 0.042 | 0.271 ± 0.028 | 0.5 ± 0.066 | 0.413 ± 0.0062 | 0.34 ± 0.02
4 | c1coc(CNc2ncnc3nc[nH]c23)c1 [6-Furfurylaminopurine] | 0.252 ± 0.0041 | 0.29 ± 0.014 | 0.252 ± 0.0053 | 0.209 ± 0.027 | 0.181 ± 0.0069 | 0.138 ± 0.0046 | 0.341 ± 0.068 | 0.43 ± 0.043 | 0.209 ± 0.011 | 0.221 ± 0.024 | 0.44 ± 0.022 | 0.405 ± 0.0075 | 0.365 ± 0.0057
5 | CCc1nc(N)nc(N)c1-c1ccc(Cl)cc1 [Pyrimethamine] | 0.1323 ± 0.0013 | 0.123 ± 0.0079 | 0.0978 ± 0.0026 | 0.123 ± 0.0035 | 0.0795 ± 0.0019 | 0.139 ± 0.002 | 0.17 ± 0.024 | 0.179 ± 0.015 | 0.173 ± 0.016 | 0.191 ± 0.044 | 0.5321 ± 0.0036 | 0.401 ± 0.026 | 0.261 ± 0.018
6 | CN(C)CCCO[C@@H]1[C@H]2OC(C)(C)O[C@H]2O[C@@H]1[C@H](O)CO [Amiprilose hydrochloride] | 0.23 ± 0.012 | 0.304 ± 0.024 | 0.262 ± 0.0085 | 0.196 ± 0.0086 | 0.185 ± 0.0074 | 0.137 ± 0.003 | 0.411 ± 0.073 | 0.385 ± 0.076 | 0.199 ± 0.017 | 0.269 ± 0.046 | 0.613 ± 0.04 | 0.405 ± 0.013 | 0.337 ± 0.022
7 | CCCCCCC[N+](CC)(CC)CCCCc1ccc(Cl)cc1 [Clofilium tosylate] | 0.03993 ± 0.00025 | 0.03923 ± 5.8e-05 | 0.039 ± 0.00017 | 0.03977 ± 0.00021 | 0.03863 ± 0.00025 | 0.0398 ± 0.00026 | 0.0468 ± 0.00026 | 0.0474 ± 0.00051 | 0.0462 ± 0.00046 | 0.0478 ± 0.0034 | 0.0487 ± 0.00091 | 0.0551 ± 0.0018 | 0.05213 ± 0.0004
8 | CCCCCCNC(=O)n1cc(F)c(=O)[nH]c1=O [Carmofur] | 0.1489 ± 0.00094 | 0.215 ± 0.024 | 0.176 ± 0.017 | 0.108 ± 0.0064 | 0.0803 ± 0.0054 | 0.112 ± 0.0029 | 0.235 ± 0.029 | 0.359 ± 0.026 | 0.179 ± 0.01 | 0.201 ± 0.018 | 0.508 ± 0.04 | 0.349 ± 0.056 | 0.134 ± 0.014
9 | CN(C)CCCC1(c2ccc(F)cc2)OCc2cc(C#N)ccc21 (configuration not stated) [Citalopram Hydrobromide] | 0.207 ± 0.0054 | 0.272 ± 0.011 | 0.25 ± 0.0072 | 0.173 ± 0.0067 | 0.155 ± 0.0054 | 0.138 ± 0.0049 | 0.289 ± 0.024 | 0.397 ± 0.051 | 0.191 ± 0.022 | 0.211 ± 0.017 | 0.476 ± 0.068 | 0.4152 ± 0.0024 | 0.321 ± 0.017
10 | CN(c1nccc(=O)[nH]1)C1CCN(c2nc3ccccc3n2Cc2ccc(F)cc2)CC1 [Mizolastine] | 0.18 ± 0.016 | 0.221 ± 0.011 | 0.172 ± 0.0085 | 0.215 ± 0.01 | 0.0813 ± 0.0018 | 0.1409 ± 0.0014 | 0.177 ± 0.0092 | 0.293 ± 0.036 | 0.2 ± 0.039 | 0.174 ± 0.012 | 0.426 ± 0.018 | 0.406 ± 0.0081 | 0.162 ± 0.026
11 | CC(=O)Nc1nnc(S(N)(=O)=O)s1 [Acetazolamide] | 0.249 ± 0.017 | 0.293 ± 0.023 | 0.253 ± 0.0037 | 0.234 ± 0.0084 | 0.166 ± 0.0058 | 0.141 ± 0.006 | 0.361 ± 0.014 | 0.394 ± 0.051 | 0.211 ± 0.015 | 0.253 ± 0.077 | 0.436 ± 0.042 | 0.408 ± 0.011 | 0.317 ± 0.05
12 | CC(C)(O/N=C(\C(=O)N[C@@H]1C(=O)N2C(C(=O)[O-])=C(C[n+]3ccccc3)CS[C@H]12)c1csc(N)n1)C(=O)O [Ceftazidime pentahydrate] | 0.0434 ± 0.00087 | 0.0435 ± 0.0041 | 0.0396 ± 0.0004 | 0.0423 ± 0.0036 | 0.0575 ± 0.00086 | 0.0674 ± 0.0023 | 0.113 ± 0.0029 | 0.0679 ± 0.011 | 0.167 ± 0.072 | 0.0547 ± 0.0049 | 0.0473 ± 0.00053 | 0.0467 ± 0.002 | 0.0727 ± 0.0092
13 | CCc1ccc(CCOc2ccc(CC3SC(=O)NC3=O)cc2)nc1 (configuration not stated) [Pioglitazone] | 0.225 ± 0.0024 | 0.268 ± 0.012 | 0.267 ± 0.0054 | 0.176 ± 0.0064 | 0.164 ± 0.002 | 0.15 ± 0.0092 | 0.292 ± 0.045 | 0.334 ± 0.04 | 0.191 ± 0.0045 | 0.191 ± 0.011 | 0.577 ± 0.076 | 0.426 ± 0.018 | 0.358 ± 0.023
14 | CC(C)Cc1ccc([C@H](C)C(=O)O)cc1 [S-(+)-ibuprofen] | 0.236 ± 0.012 | 0.269 ± 0.013 | 0.24 ± 0.006 | 0.166 ± 0.0055 | 0.194 ± 0.0082 | 0.129 ± 0.0024 | 0.262 ± 0.015 | 0.311 ± 0.0056 | 0.196 ± 0.014 | 0.18 ± 0.016 | 0.615 ± 0.082 | 0.402 ± 0.012 | 0.329 ± 0.004
